Reference: PubChem BioAssay (EPA / NIEHS)
Calls of active or inactive are those of the source. How the source made its calls: active means hit-call score of the fitted dose curve at least 0.9, where 1 is the maximum; inactive means score below 0.9.

Key:
Conditions in all cases: mRNA level, 48 h; actives raise or lower the signal
[1] = read-out: Lipoprotein lipase (LPL), LPL (gene 4023); test: LTEA_HepaRG_LPL: Life Technologies and Expression Analysis (LTEA) Assay for Lipoprotein lipase (LPL) using HepaRG (AID 2283515)
Method in brief: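 Differentiated human HepaRG cells in serum-free induction medium were exposed in duplicate for 48 h to eight half-log concentrations (top 100 uM) in 0.5% DMSO. LPL mRNA was quantified by TaqMan qRT-PCR, normalized to ACTB, GAPDH and POLR2A.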

[2] = read-out: MicroRNA 122 (MIR122), gene 406906; test: LTEA_HepaRG_MIR122: Life Technologies and Expression Analysis (LTEA) Assay for MicroRNA 122 (MIR122) using HepaRG (AID 2283516); further: the transcript read is the microRNA miR-122
Method in brief: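 HepaRG plated 48 h, switched to serum-free induction medium, then treated in duplicate for 48 h (100 uM top, half-log steps, 0.5% DMSO vehicle). RNA isolated, qRT-PCR performed, concentration-response fitted both directions relative to DMSO.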

MYC, MYC (gene 4609) = test: LTEA_HepaRG_MYC: Life Technologies and Expression Analysis (LTEA) Assay for MYC using HepaRG (AID 2283518)
Method in brief: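 HepaRG, ~100,000 cells/well, collagen I; 48 h plating; serum-free induction medium; 48 h dosing, duplicate, 100 uM top, half-log, 0.5% DMSO; total RNA → qRT-PCR MYC; gain/loss fit vs DMSO.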

[3] = read-out: matrix metalloproteinase-3 (MMP3), MMP3 (gene 4314); test: LTEA_HepaRG_MMP3: Life Technologies and Expression Analysis (LTEA) Assay for matrix metalloproteinase-3 (MMP3) using HepaRG (AID 2283519)
Method in brief: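 Differentiated human HepaRG cells, plated 48 h on collagen I, were exposed in duplicate for 48 h in serum-free induction medium to eight half-log concentrations up to 100 uM in 0.5% DMSO. MMP3 mRNA was quantified by TaqMan qRT-PCR, normalised to ACTB, GAPDH and POLR2A.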

[4] = read-out: Paternally Expressed 10 (PEG10), PEG10 (gene 23089); test: LTEA_HepaRG_PEG10: Life Technologies and Expression Analysis (LTEA) Assay for Paternally Expressed 10 (PEG10) using HepaRG (AID 2283520)
Method in brief: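 HepaRG, 48 h post-plating → serum-free induction medium → 48 h chemical exposure (duplicate, 8-pt, max 100 uM, half-log, 0.5% DMSO) → lysis in RLT → TaqMan qRT-PCR for PEG10, ACTB/GAPDH/POLR2A normalisation.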

[5] = read-out: Protein phosphatase 2A (PPP2R4), PTPA (gene 5524); test: LTEA_HepaRG_PPP2R4: Life Technologies and Expression Analysis (LTEA) Assay for Protein phosphatase 2A (PPP2R4) using HepaRG (AID 2283522)
Method in brief: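 Readout is PPP2R4 transcript level by microfluidic qRT-PCR after 48 h chemical treatment of human HepaRG liver cells. Concentrations spanned 100 uM downward in half-log steps; gain or loss of signal was fitted relative to DMSO.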

[6] = read-out: Phosphatase and tensin (PTEN), PTEN (gene 5728); test: LTEA_HepaRG_PTEN: Life Technologies and Expression Analysis (LTEA) Assay for Phosphatase and tensin (PTEN) using HepaRG (AID 2283523)
Method in brief: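 Differentiated human HepaRG cells, plated 48 h then switched to serum-free induction medium, were exposed in duplicate for 48 h to eight half-log concentrations up to 100 uM in 0.5% DMSO. PTEN mRNA measured by TaqMan qRT-PCR, normalized to ACTB/GAPDH/POLR2A, bidirectional fit versus DMSO.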

[7] = read-out: solute carrier (SLC22A1), SLC22A1 (gene 6580); test: LTEA_HepaRG_SLC22A1: Life Technologies and Expression Analysis (LTEA) Assay for solute carrier (SLC22A1) using HepaRG (AID 2283524)
Method in brief: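 Human HepaRG cells were plated 48 h, switched to serum-free induction medium, then exposed in duplicate for 48 h to 8-point half-log series from 100 uM in 0.5% DMSO. SLC22A1 mRNA measured by qRT-PCR, normalized to ACTB/GAPDH/POLR2A, fitted bidirectionally versus DMSO.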

[8] = read-out: Pyruvate Dehydrogenase Kinase 4 (PDK4), PDK4 (gene 5166); test: LTEA_HepaRG_PDK4: Life Technologies and Expression Analysis (LTEA) Assay for Pyruvate Dehydrogenase Kinase 4 (PDK4) using HepaRG (AID 2283525)
Method in brief: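 Differentiated human HepaRG cells, pre-cultured 48 h, were exposed in duplicate for 48 h in serum-free induction medium to eight half-log concentrations up to 100 uM in 0.5% DMSO. PDK4 mRNA was quantified by qRT-PCR, normalized to ACTB, GAPDH and POLR2A, bidirectional fitting versus DMSO.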

[9] = read-out: Nuclear factor NF-kappa-B p105 subunit (Homo sapiens) (UniProt P19838); test: LTEA_HepaRG_NFKB1: Life Technologies and Expression Analysis (LTEA) Assay for Nuclear Factor Kappa B Subunit 1 (NFKB1) using HepaRG (AID 2283521)
Method in brief: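 Differentiated human HepaRG cells were exposed for 48 h in serum-free induction medium to eight concentrations (top 100 uM, half-log steps, 0.5% DMSO), in duplicate. NFKB1 mRNA was measured by TaqMan qRT-PCR, normalized to ACTB/GAPDH/POLR2A, and fitted bidirectionally against DMSO.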

Measured: AC50

Sequence of Nuclear factor NF-kappa-B p105 subunit (Homo sapiens) (P19838 whole entry, looked up): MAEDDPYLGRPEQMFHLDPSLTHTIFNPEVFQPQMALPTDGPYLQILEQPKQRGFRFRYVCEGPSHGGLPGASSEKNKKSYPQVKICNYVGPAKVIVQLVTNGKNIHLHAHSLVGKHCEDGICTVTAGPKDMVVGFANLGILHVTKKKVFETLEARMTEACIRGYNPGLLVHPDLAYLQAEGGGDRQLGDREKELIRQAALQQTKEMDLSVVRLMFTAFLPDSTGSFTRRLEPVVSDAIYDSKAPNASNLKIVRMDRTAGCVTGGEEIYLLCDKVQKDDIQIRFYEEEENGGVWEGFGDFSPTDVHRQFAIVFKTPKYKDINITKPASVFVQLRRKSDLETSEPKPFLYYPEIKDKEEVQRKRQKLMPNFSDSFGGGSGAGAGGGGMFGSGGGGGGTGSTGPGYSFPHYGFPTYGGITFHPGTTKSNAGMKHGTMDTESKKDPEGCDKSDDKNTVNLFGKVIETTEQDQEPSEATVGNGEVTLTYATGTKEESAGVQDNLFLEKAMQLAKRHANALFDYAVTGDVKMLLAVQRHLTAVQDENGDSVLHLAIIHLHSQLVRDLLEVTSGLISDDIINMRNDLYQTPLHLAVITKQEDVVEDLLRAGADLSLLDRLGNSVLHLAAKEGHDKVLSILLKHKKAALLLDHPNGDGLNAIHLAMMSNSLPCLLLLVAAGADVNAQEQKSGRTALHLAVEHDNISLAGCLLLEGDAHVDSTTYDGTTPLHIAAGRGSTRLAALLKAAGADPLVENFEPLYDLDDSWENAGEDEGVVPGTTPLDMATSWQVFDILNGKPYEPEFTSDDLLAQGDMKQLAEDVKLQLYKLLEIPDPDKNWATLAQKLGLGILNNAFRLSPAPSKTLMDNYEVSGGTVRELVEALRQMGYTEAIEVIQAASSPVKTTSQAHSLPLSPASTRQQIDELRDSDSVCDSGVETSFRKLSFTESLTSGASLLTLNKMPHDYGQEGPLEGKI

Cc1[nH]nc2c1N=C(c1ccccc1Cl)c1cc([N+](=O)[O-])ccc1N2
inactive: [5] | [6]
active: [1] 13 µM | [2] 7.26 µM | MYC, MYC (gene 4609) 82 µM | [3] 9.48 µM | [4] 3.67 µM | [7] 5.69 µM | [8] 0.37 µM

CCCCc1oc2ccccc2c1C(=O)c1cc(I)c(OCCN(CC)CC)c(I)c1
inactive: [3] | [5] | [6]
active: [1] 47.6 µM | [2] 70.4 µM | MYC, MYC (gene 4609) 68.7 µM | [4] 22.6 µM | [7] 70.6 µM | [8] 59.2 µM

O=C1NS(=O)(=O)c2ccccc21
inactive: [1] | [2] | MYC, MYC (gene 4609) | [3] | [4] | [5] | [6] | [7] | [8]

O=C(c1ccccc1)c1ccccc1
inactive: [1] | [2] | MYC, MYC (gene 4609) | [3] | [4] | [5] | [6] | [7] | [8]

CC(=O)Nc1ccc(O)cc1
inactive: [1] | [2] | MYC, MYC (gene 4609) | [3] | [4] | [5] | [6] | [7] | [8]

CCCCCCCCCCCCCCC
inactive: [1] | [2] | MYC, MYC (gene 4609) | [3] | [4] | [9] | [5] | [6] | [7] | [8]

CCCCCCCCCCCCOS(=O)(=O)O
inactive: [1] | MYC, MYC (gene 4609) | [3] | [4]
active: [2] 86.2 µM | [7] 77.5 µM | [8] 36.9 µM

CS(=O)(=O)c1ccc([C@@H](CC2CCCC2)C(=O)Nc2cnccn2)cc1Cl
active: [2] 80.8 µM | MYC, MYC (gene 4609) 62.7 µM | [5] 50 µM | [7] 66.7 µM
inactive: [1] | [3] | [4] | [6] | [8]

O=C(CCCN1CCC(O)(c2ccc(Cl)cc2)CC1)c1ccc(F)cc1
active: [1] 34.4 µM | MYC, MYC (gene 4609) 73.6 µM | [3] 12.5 µM | [7] 85.5 µM | [8] 69.4 µM
inactive: [2] | [4] | [5] | [6]

OCC(CO)(CBr)CBr
inactive: [1] | [2] | MYC, MYC (gene 4609) | [3] | [4] | [9] | [5] | [6] | [7] | [8]

N=C(N)c1ccc(OCCCCCOc2ccc(C(=N)N)cc2)cc1
active: [1] 68.9 µM | [2] 3.63 µM | MYC, MYC (gene 4609) 3.56 µM | [4] 26.6 µM | [9] 29.1 µM | [5] 28.4 µM | [6] 29.9 µM | [7] 6.6 µM

CN(Cc1cnc2nc(N)nc(N)c2n1)c1ccc(C(=O)N[C@@H](CCC(=O)O)C(=O)O)cc1
active: [7] 0.137 µM | [8] 0.515 µM
inactive: [1] | [2] | MYC, MYC (gene 4609) | [3] | [4] | [5] | [6]

CN(C)CCOC(c1ccccc1)c1ccccc1
active: [1] 50 µM
inactive: [2] | MYC, MYC (gene 4609) | [3] | [4] | [5] | [6] | [7] | [8]

CCCCC=O
inactive: [1] | [2] | MYC, MYC (gene 4609) | [3] | [4] | [9] | [5] | [6] | [7] | [8]

CCC(C)c1ccccc1O (stereo not given)
inactive: [1] | [2] | MYC, MYC (gene 4609) | [3] | [4] | [9] | [5] | [6] | [7] | [8]

CCCCC(CC)C(=O)O (stereo not given)
inactive: [1] | [2] | MYC, MYC (gene 4609) | [3] | [4] | [5] | [6] | [7] | [8]
